PubChem BioAssay (NCATS)
Inconclusive results are not listed. Entries that show only a call come without a potency. Calls of active or inactive are those of the source. Calls come from the whole dose curve; as a rule, active = well fitted curve in the direction sought with a large enough effect; inconclusive = small, poorly fitted or top-dose-only effect, or another doubt; inactive = no such curve, though single readings can be large; an effect the other way counts as inactive or inconclusive.

System: not listed separately
Assay: Cell Viability - LYMP1-002 - Assay at 24 hr (AID 993)
Settings: LYMP1-002 lymphoblastoid cells viability; series mostly up to 92.2 µM
Method in brief: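 qHTS, LYMP1-002 lymphoblastoid, 24 h cpd, 37 C, CellTiter-Glo ATP luminescence; AC50 via Hill eq.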

Row | SMILES | outcome
1 | O=c1[nH]c(=O)n([C@H]2C[C@H](O)[C@@H](CO)O2)cc1Br | inactive
2 | Nc1nc(N)c2nc(-c3ccccc3)c(N)nc2n1 | inactive
3 | CCCCOCCOCCOCc1cc2c(cc1CCC)OCO2 | inactive
4 | NC(=Nc1ccccc1)Nc1ccccc1 | inactive
5 | CN=C(NC#N)NCCSCc1nc[nH]c1C | inactive
6 | NC(=O)N1c2ccccc2C=Cc2ccccc21 | inactive
7 | COc1ccc(CN(CCN(C)C)c2ccccn2)cc1 | inactive

System: not listed separately
Assay: Cell Viability - LYMP1-002 - Assay at 40 hr (AID 994); note: nearly all actives have a fitted effect of over 60% in size; note: potency is the fitted concentration of half-maximal effect
Settings: LYMP1-002 lymphoblastoid cell viability; series mostly up to 92.2 µM
Method in brief: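 Viability in the human lymphoblastoid line was measured as intracellular ATP via CellTiter-Glo after 40 hr compound exposure. Tetraoctylammonium bromide served as positive control.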

Row | SMILES | Potency
8 | O=c1[nH]c(=O)n([C@H]2C[C@H](O)[C@@H](CO)O2)cc1Br | inactive
9 | Nc1ncn([C@@H]2O[C@H](CO)[C@@H](O)[C@H]2O)c(=O)n1 | 15.8 µM (active)
10 | CCCCOCCOCCOCc1cc2c(cc1CCC)OCO2 | inactive
11 | NC(=Nc1ccccc1)Nc1ccccc1 | inactive
12 | CN=C(NC#N)NCCSCc1nc[nH]c1C | inactive
13 | NC(=O)N1c2ccccc2C=Cc2ccccc21 | inactive
14 | COc1ccc(CN(CCN(C)C)c2ccccn2)cc1 | inactive

Target: alpha-glucosidase (Oryza sativa, rice) (UniProt Q653V4)
Assay: Counterscreen for Glucocerebrosidase Inhibitors: qHTS Assay for Rice alpha-Glucosidase at pH 5.0 (AID 997)
Settings: rice alpha-glucosidase enzyme activity; series mostly up to 76.9 µM
Method in brief: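 Rice alpha-glucosidase (4 nM final) with 400 uM 4-methylumbelliferyl-alpha-D-glucopyranoside in citrate buffer pH 5.0, 20 min at room temperature, stopped at pH 10; fluorescence 365/440 nm, compounds 0.7 nM–77 uM, AC50 from Hill fits.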

Row | SMILES | outcome
15 | C[C@]12CCC(=O)C=C1CC[C@@H]1[C@@H]2C(=O)C[C@@]2(C)[C@H]1CC[C@]2(O)C(=O)CO | inactive
16 | CC(C)NNC(=O)c1ccncc1 | inactive
17 | CCCOc1ccccc1-c1nc2n[nH]nc2c(=O)[nH]1 | inactive
18 | O=c1[nH]c(=O)n([C@H]2C[C@H](O)[C@@H](CO)O2)cc1Br | inactive
19 | CCN(CC)CCNC(=O)c1cc(S(C)(=O)=O)ccc1OC | inactive
20 | Nc1ncn([C@@H]2O[C@H](CO)[C@@H](O)[C@H]2O)c(=O)n1 | inactive
21 | C[n+]1cc2c3c(ccc2c2ccc4cc5c(cc4c21)OCO5)OCO3 | inactive
22 | CCc1c(C)[nH]c2c1C(=O)C(CN1CCOCC1)CC2 (stereo not given) | inactive
23 | CN(C)CCN(Cc1cccs1)c1ccccn1 | inactive
24 | CCN(CC)CCNC(=O)c1ccc(NC(C)=O)cc1 | inactive
25 | CN1CCN(CC(=O)N2c3ccccc3C(=O)Nc3cccnc32)CC1 | inactive
26 | CC[N+](C)(C)c1cccc(O)c1 | inactive
27 | C[N+](C)(C)CCOC(=O)CCC(=O)OCC[N+](C)(C)C | inactive
28 | Cc1nc2c([nH]1)c(=O)n(C)c(=O)n2Cc1ccco1 | inactive
29 | CCCCNc1c(C(=O)OCC)c(C)nc2c1cnn2CC | inactive
30 | OCCN1CCN(CCCN2c3ccccc3C=Cc3ccccc32)CC1 | inactive

Row | SMILES | outcome
31 | Cc1ccc(=O)n(-c2ccccc2)c1 | inactive
32 | CCn1cc(C(=O)O)c(=O)c2cc3c(cc21)OCO3 | inactive
33 | CCN1CCc2nc(N)oc2CC1 | inactive
34 | Cc1ccc(S(=O)(=O)NC(=O)NN2CCCCCC2)cc1 | inactive
35 | c1cnc(N2CCN(Cc3ccc4c(c3)OCO4)CC2)nc1 | inactive
36 | CN=C(NC#N)NCCSCc1nc[nH]c1C | inactive
37 | C#CCN(C)CCCOc1ccc(Cl)cc1Cl | inactive
38 | CN1CCN(C2=Nc3ccccc3Oc3ccc(Cl)cc32)CC1 | inactive
39 | N[C@@H](COP(=O)(O)O)C(=O)O | inactive
40 | NC(=O)N1c2ccccc2C=Cc2ccccc21 | inactive
41 | O=C(O)CN(CCOCCOCCN(CC(=O)O)CC(=O)O)CC(=O)O | inactive
42 | COC(=O)[C@@H](N)Cc1ccc(O)c(O)c1 | inactive
43 | CN(C)CCOC(=O)COc1ccc(Cl)cc1 | inactive
44 | COc1cc2c(cc1OC)-c1cc(=Nc3c(C)cc(C)cc3C)n(C)c(=O)n1CC2 | inactive
45 | COc1ccc(CN(CCN(C)C)c2ccccn2)cc1 | inactive
